D2 antag: D2 dopamine receptor (human) antagonism; AID 485344; HEK293 TREx D2 cells, calcium flux, dopamine EC80; 2% of 340,000 active; inhibition, % at 10 µM; in the data active means inhibition above about 30%; inactive means below that, where a call was filed; further: 0% is about no effect
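Antagonism is scored as inhibition of an EC80 dopamine-evoked calcium signal in a force-coupled, tetracycline-inducible HEK293 T-REx D2 line, with compound present 180 s before agonist.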
D2 ag-1: D2 dopamine receptor (human) agonism; 0.53% of 340,000 active; P14416; activation, % at 2 µM; HEK293 T-REx D2 cells, calcium flux agonist mode;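 active means activation over 3 SD above normal in the single-dose calcium agonist read, cut at about 30% in these data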; further: 0% is about no effect
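In this primary screen, compounds producing a positive calcium signal within 180 s of addition to tetracycline-induced, force-coupled HEK293 Trex D2 cells are flagged; cells are dye-loaded with a no-wash calcium kit beforehand.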
D2 PAM-1: positive allosteric modulators of human D2 dopamine receptor; 0.23% of 360,000 active; DiscoveRx D2 beta-arrestin cells, luminescence, 90 min; 100% = 57 uM dopamine signal; potentiation, % (no concentration beside the values); P14416; in the data active means potentiation above about 50%; inconclusive means mostly about 30% to 49%
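PathHunter D2 cells, attached overnight at 37 deg C, received compound in DMSO plus dopamine at EC20 (50 nM final) for 90 min at 37 deg C. Beta-arrestin recruitment was read as luminescence after 1 h with detection reagent at ambient temperature.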
D2 ag-2: agonists of human D2 dopamine receptor (beta-arrestin); activation, % (no concentration beside the values); 0.084% of 360,000 active; DiscoveRx PathHunter D2 beta-arrestin, luminescence, 90 min; 100% = 57 uM dopamine signal; in the data active means activation above about 40%; inconclusive means between about 15% and that limit
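DiscoveRx PathHunter D2 beta-arrestin cells (2,100/well) attached overnight, then compound-stimulated 90 min at 37 C in HBSS/10 mM HEPES/0.1% Tween-20 buffer; beta-galactosidase complementation read by luminescence after 1 h at ambient temperature. Dopamine 57 uM final (EC100) as control.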
D2 PAM-2: positively modulates the human D2 dopamine receptor allosterically; HEK293 T-REx D2, calcium flux, EC20 dopamine potentiation; P14416; 0.34% of 340,000 active; potentiation, % at 10 µM; AID 485347;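 active means potentiation over 3 SD above the plate norm, cut at about 30% in these data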; further: 0% is about no effect
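Tetracycline-induced HEK293 T-REx cells force-coupled to calcium signalling expressed D2; compounds were pin-added after a 10 s baseline, read kinetically 180 s, then an EC20 dopamine challenge followed with a further 180 s calcium read.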
D3 arrestin ag: D3 receptor agonism confirmed, beta-arrestin readout. shares compounds with D2 ag-1. 4% of 2,300 active. DiscoveRx D3 beta-arrestin cells, luminescence, 90 min. Potency, µM (top dose mostly 76.9 µM), for inactives: at the highest dose activation, hits mostly activators;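 further: potency means the concentration at half of the fitted maximal effect; 100% = dopamine control response; nearly all actives have a fitted effect of over 70% in size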
Target sequence (P35462 whole entry, looked up): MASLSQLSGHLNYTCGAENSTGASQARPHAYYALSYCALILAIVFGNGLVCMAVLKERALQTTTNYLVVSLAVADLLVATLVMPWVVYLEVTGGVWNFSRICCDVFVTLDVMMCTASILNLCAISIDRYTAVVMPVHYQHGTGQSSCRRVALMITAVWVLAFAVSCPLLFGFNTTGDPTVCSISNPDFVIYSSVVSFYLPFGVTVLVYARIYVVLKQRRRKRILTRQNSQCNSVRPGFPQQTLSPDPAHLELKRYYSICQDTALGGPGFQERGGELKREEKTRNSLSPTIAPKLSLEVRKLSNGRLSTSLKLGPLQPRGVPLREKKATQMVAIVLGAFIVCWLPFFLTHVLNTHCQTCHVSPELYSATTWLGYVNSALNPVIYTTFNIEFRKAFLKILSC
D2 ag-3: D2 receptor agonism, beta-arrestin counterscreen | shares compounds with D2 ag-1 | DiscoveRx PathHunter D2 beta-arrestin, luminescence, 90 min; response scale: percent relative to full dopamine signal | Potency, µM (series often up to 76.9 µM), for inactives: at the highest dose activation, hits mostly activators | 5.9% of 2,300 active | AID 720507; further: potency means the concentration at half of the fitted maximal effect; % of control where 0% means no effect; nearly all actives have a fitted effect of over 70% in size
* = called active by the depositor; ? = inconclusive; · = no result given. Only some compounds are listed: those with a hit (about 2.4% of all), similar ones and a draw of the others. Unless noted, the call rests on the fitted dose curve; in most records, active means well fitted activation curve with a large enough effect; inconclusive means small, poorly fitted or top-dose-only effect; inactive means flat fitted curve, though single readings scatter.

SMILES	D2 antag	D2 ag-1	D2 PAM-1	D2 ag-2	D2 PAM-2	D3 arrestin ag	D2 ag-3
Cc1ccc(NC(=O)c2nc(S(C)(=O)=O)ncc2N(Cc2ccccc2)Cc2ccco2)c(C)c1	·	2.9	·	·	-3.9	·	·
O=C(Cn1c(-c2ccco2)nc2ccccc21)N1CCCCC1	46.5*	0.6	-11.6	-2.9	8.1	·	·
C[C@H](CO)N1C[C@H](C)[C@H](CN(C)S(=O)(=O)c2cccs2)OCc2cnnn2CCCC1=O	·	·	-3.0	-3.7	·	·	·
Cn1cc(C(=O)N2CCc3ccccc3C2)c(=O)c2cc(S(=O)(=O)N3CCCCC3)ccc21	-11.0	1.3	·	·	-16.8	·	·
Cc1ccc(Cl)cc1NC(=O)Cn1cc2c(n1)CCCCC2	·	0.6	·	·	-10.3	·	·
COc1cccc(C2CC(c3ccccc3Cl)n3nc(N)nc3N2)c1 (configuration not stated)	-10.9	70.6*	9.2	-1.3	-17.3	-14.7%	-2.6%
O=C(NCCN1CCN(c2ccccc2)CC1)c1ccc2c(c1)[nH]c(=S)n1c3ccccc3nc21	33.6*	47.9*	-25.2	3.0	-16.5	?	11.7%
COc1cccc(CN2CCN(C(=O)CC(C)C)CC2)c1	-20.2	54.9*	11.6	3.1	-9.7	12.1%	8.2%
CCCN(CCC)CCNC(=O)CN1C(=O)COc2ccc(S(=O)(=O)N3CCOCC3)cc21	14.6	37.5*	-9.9	2.8	-16.2	-7.5%	8.3%
CC(NC(=O)COc1ccccc1)C(=O)N1CCN(c2ccccc2)CC1 (configuration not stated)	7.5	0.1	-14.0	-7.2	7.9	·	·
CN(CCOc1cccc2ccccc12)Cc1ccccc1	·	·	0.2	?	-29.4	7.5%	16.2%
O=S(=O)(NCc1ccccc1)c1ccc(S(=O)(=O)N2CCCCC2)cc1	4.9	0.0	0.5	-1.5	-4.4	·	·
N#Cc1ccsc1NC(=O)CN1CCN(c2ccc(O)cc2)CC1	14.4	4.4	?	11.6	13.5	·	·
O=C(COc1ccccc1)Nc1nnc2n1CCS2	·	0.1	·	·	5.4	·	·
Cc1c(-c2csc(N)n2)cnn1C	25.6	10.0	12.4	?	2.2	11.2µM*	22.1%
Cc1cccc2cc(CNCC3CCCO3)c(Cl)nc12 (configuration not stated)	11.7	44.9*	-5.6	8.4	-23.1	4.1%	19.6%
CCc1cccc(OCCOC(=O)CNS(=O)(=O)c2ccc(NC(C)=O)cc2)c1	-15.8	-0.9	-38.6	-3.3	10.4	·	·
Cc1cccc2sc(NC(=O)Cn3cccc3)nc12	-2.1	1.0	-1.6	5.5	-6.5	·	·
O=C1CC(N2CCN(c3ccccc3Cl)CC2)C(=O)N1c1ccccc1 (configuration not stated)	-8.0	0.2	-4.2	-1.8	3.9	·	·
O=C(NC(=S)Nc1ccc(CN2CCOCC2)cc1)c1ccccc1[N+](=O)[O-]	·	·	-0.9	-0.9	·	-20.9%	-0.9%
S=c1cn[nH]c2ccccc12	·	·	-22.5	-6.3	·	·	·
O=C(CN1C(=O)NC(Cc2ccccc2)C1=O)Nc1ccc(F)cc1 (configuration not stated)	-13.9	0.1	-0.9	0.6	-3.2	·	·
O=C1C=C(/C=C/c2ccccc2)C[C@@H](c2ccc(F)cc2)C1	-24.4	1.0	-4.5	-5.1	-6.7	-9.2%	6.5%
COc1ccccc1N1CCN(CCCN2CC(=O)N3CCCCC3C2=O)CC1 (configuration not stated)	·	·	-21.2	0.2	·	·	·
Cc1nc2sc(C(c3ccccc3)N3CCN(C(=O)c4ccco4)CC3)c(O)n2n1 (configuration not stated)	10.0	62.4*	-12.2	-0.8	-27.5	-2.8%	-3.7%
SMILES	D2 antag	D2 ag-1	D2 PAM-1	D2 ag-2	D2 PAM-2	D3 arrestin ag	D2 ag-3
CC(CCc1ccccc1)NCc1ccncc1 (configuration not stated)	63.7*	68.0*	-0.2	?	-22.6	?	?
CC1(C(=O)NS(=O)(=O)c2cccc(Cl)c2)CCN1C(=O)CCc1ccccc1 (configuration not stated)	·	·	-8.1	-1.3	·	·	·
CCc1ccc(S(=O)(=O)c2nnn(-c3ccc(F)cc3)c2N)cc1	·	0.9	·	·	1.3	·	·
C=CC[n+]1c(-c2ccc(C)cc2)csc1Nc1c(C)n(C)n(-c2ccccc2)c1=O	·	·	-13.8	-0.8	·	-10.8%	11.3%
CCC(=O)Oc1cc(C(C)(C)C)cc2cc(-c3nc(-c4ccc(OC)cc4OC)no3)c(=O)oc12	·	-0.3	·	·	1.4	·	·
O=C(Nc1ccnn1C1CCN(Cc2cc3ccccc3[nH]2)CC1)C1CCOC1 (configuration not stated)	28.1	41.6*	·	·	-22.0	-5.6%	0.1%
COc1ccc(N2CCN(CCCn3c(=S)[nH]c4ccccc4c3=O)CC2)cc1	-40.6	0.2	-7.2	8.4	-30.2	·	·
CCCn1c(SCc2nc(-c3cc(OC)ccc3OC)no2)nnc1-c1ccc(Cl)cc1	·	0.5	·	·	-0.7	·	·
COCCc1nn2c(=O)cc(COC(=O)c3ccccc3C)nc2s1	·	-1.4	·	·	-7.4	·	·
Cn1c(=O)c2c(ncn2CC(=O)N2CCN(c3ccc([N+](=O)[O-])cc3)CC2)n(C)c1=O	-3.7	-0.1	-2.1	0.0	-1.5	·	·
O=C(Nc1ccc(Br)cc1)c1ccc2c(c1)OCO2	10.9	-0.2	-5.7	-5.0	-4.8	·	·
CCN(CC(=O)Nc1c(F)cccc1F)C(=O)C1=COCCO1	-9.4	-0.2	7.3	-3.2	-7.2	·	·
Cc1ccc2[nH]c3c(c2c1)CNCC3	2.8	0.8	-22.2	0.0	-7.0	·	·
CCCN(CC1CC1)C(=O)COC(=O)c1oc2c(F)cccc2c1C	40.6*	42.5*	14.5	?	-17.9	24.5%	?
COc1ccccc1N1CCN(C2CCCN(C(=O)c3csc(C)n3)C2)CC1 (configuration not stated)	2.9	-0.1	-30.3	-6.1	10.0	·	·

Screening results (PubChem)
